# Experimental data published in PubChem BioAssay (Tox21).
# Results filed as inconclusive are left out. A call without a number means that no potency is given here. The source made the active and inactive calls. Calls come from the whole dose curve; as a rule, active = well fitted activation curve with a large enough effect in the signal ratio in the repeat runs (not every such curve was filed as active); inconclusive = weak or mixed curves; inactive = flat fitted curve, though single readings scatter; the % refers to the signal ratio.
# Experiment: qHTS assay to identify small molecule agonists of H2AX (AID 1224845)
# Conditions: CHO-K1 phospho-H2AX Ser139 HTRF, 3 h; series mostly up to 154 µM
# From the text: National Center for Advancing Translational Sciences [NCATS]
# NIH Chemical Genomics Center [NCGC]
# U.S. Environmental Protection Agency [EPA]
# National Institutes of Environmental Health Sciences [NIEHS]
# National Toxicology Program [NTP]
# U.S. Food and Drug Administration [FDA]
# HTRF phospho-H2AX (Ser139) assay (Cisbio Bioassays, US) enables the quantitative detection of the histone variant H2AX when phosphorylated on serine 139. When double-stranded DNA breaks, either by ionizing radiation or endogenous physiological processes, H2AX becomes phosphorylated at Ser139. This phospho-Ser139 serves as a sensitive biomarker for the detection of such breaks, localizing the site of DNA repair. So, HTRF phospho-H2AX Ser139 is a pertinent assay to study genome stability, the cell cycle, DNA repair, and it serves as a biomarker for cancer, and to understand aging. Wild type CHO-K1 cells were used to identify the inducers of Phospho-H2AX Ser 139 from the Tox21 10K compound collections.
# Tox21 Assay Protocol Summary:
# The CHO-K1 cells suspended in culture medium containing 10% FBS were dispensed at 1000 cells/ 3 ul/well in 1536-well white wall/solid bottom plates (Greiner Bio-One North America, NC) using a Multidrop Combi (Thermo Fisher Scientific Inc., Waltham, MA). After the assay plates were incubated at 37C overnight, 23 nl of compounds at 15 concentrations (from 5-48 columns) or positive control (from 1 to 4 columns) were transferred to the assay plates using a Pintool station (Wako, San Diego, CA) into each well resulting in a final DMSO concentration of 0.76%. After 3hr incubation at 37C, 1 uL/well Supplemented Lysis buffer (diluted 100 fold blocking reagent in lysis buffer) (HTRF Phospho-H2A.X (S139) Assay kit from Cisbio US Inc., Bedford, MA) was added using a Flying Reagent Dispenser (FRD) (Aurora Discovery, CA). After 10sec spin at 1000 rpm in a plate centrifuge, the assay plates were incubated at room temperature for 30 min. Then followed by the addition of 1 uL/well detection buffer (containing a mixture of two antibodies, one labeled with cryptate, Anti pH2AX (S139)-K and another labeled with d2, Anti H2AX-d2) using FRD. After incubation at room temperature for 24 hr, the time resolved fluorescence at excitation 320 nm and emissions at 665 nm and 620 nm was measured using an Envision plate reader (PerkinElmer, Waltham, MA).
# Potency is the fitted concentration of half-maximal effect.
row,Structure (SMILES),Potency
1,CN1CC[C@H](c2c(O)cc(O)c3c(=O)cc(-c4ccccc4Cl)oc23)[C@H](O)C1,inactive
2,CCOC=C(C(=O)OCC)C(=O)OCC,inactive
3,CCOC(=O)[C@H](O)[C@@H](O)C(=O)OCC,inactive
4,Nc1ccc(F)c([N+](=O)[O-])c1,inactive
5,CCn1c2ccccc2c2ccccc21,inactive
6,O=C(CCCCCCCCc1cccnc1)N1CCC(C=C(c2ccccc2)c2ccccc2)CC1,inactive
7,Clc1cccc(Cl)n1,inactive
8,CN(C/C=C/c1ccccc1)Cc1cccc2ccccc12,55.2 µM (active)
9,Clc1ccc2c(Cl)ccnc2c1,inactive
10,CC/C=C(\C)C=O,inactive
11,CCN(CCC#N)c1ccc(N=Nc2ccc([N+](=O)[O-])cc2)cc1,inactive
12,ClC(c1ccccc1)(c1ccccc1)c1ccccc1,inactive
13,CCCC(C)C=O (stereo not given),inactive
14,O=C1OC(=O)c2cc(-c3ccc4c(c3)C(=O)OC4=O)ccc21,inactive
15,O=c1[nH]cccc1O,inactive
16,CCN(CC)c1ccc(C=O)c(O)c1,inactive
17,C=CC(C)(C)O,inactive
18,C=CCc1cc(S(=O)(=O)c2ccc(O)c(CC=C)c2)ccc1O,inactive
19,CC(CC(C)(C)C)CC(C)(C)CC(C)(C)C (stereo not given),inactive
20,C/C(=C\c1ccc(C(=O)O)cc1)c1ccc2c(c1)C(C)(C)CCC2(C)C,inactive

row,Structure (SMILES),Potency
1,CN1CCN(CCCN2c3ccccc3Sc3ccc(C(F)(F)F)cc32)CC1,inactive
2,C=CC(=O)OCC(Br)CBr (stereo not given),inactive
3,CCCCCCCCCC[N+](C)(CCCCCCCCCC)CCC[Si](OC)(OC)OC,inactive
4,CCCCCCCC/C=C\CCCCCCCC(=O)N(CCO)CCO,inactive
5,NC(=O)C1CO1 (stereo not given),inactive
6,Cc1ccc2n[nH]nc2c1,inactive
7,C1=CCCC1,inactive
8,NCc1ccco1,inactive
9,CC(C)(C)c1ccc(OC2CCCCC2O)cc1 (stereo not given),inactive
10,CCc1c(C)cc(N)c(CC)c1N,inactive
11,N#CCCOCCC#N,inactive
12,O=C(Nc1ccc([N+](=O)[O-])cc1)Nc1ccc([N+](=O)[O-])cc1 (tested in a mixture with another compound),inactive
13,CCOC(=O)OC(=O)OCC,inactive
14,Cc1ccc(N=Nc2c(O)ccc3ccccc23)c(C)c1,inactive
15,C[C@H]1O[C@@H](O[C@H]2CC[C@@]3(C)[C@H](CC[C@@H]4[C@@H]3C[C@@H](O)[C@]3(C)[C@@H](C5=CC(=O)OC5)CC[C@]43O)C2)C[C@H](O)[C@@H]1O[C@H]1C[C@H](O)[C@H](O[C@H]2C[C@H](O)[C@H](O[C@@H]3O[C@H](CO)[C@@H](O)[C@H](O)[C@H]3O)[C@@H](C)O2)[C@@H](C)O1,inactive
16,O=C(N[C@H](CO)[C@H](O)c1ccc([N+](=O)[O-])cc1)C(Cl)Cl,inactive
17,Cc1ccc(C=O)cc1,inactive
18,Cc1cccc(C)c1C,inactive
19,CCC(O)CO (stereo not given),inactive
20,C=C(C)CCO,inactive
